In PubChem BioAssay (Tox21):
Inconclusive results are not listed. Calls of active or inactive are those of the source. Calls follow the shape of the dose curve; as a rule, active = well fitted curve in the direction sought with a large enough effect in the repeat runs; inconclusive = weak or mixed curves; inactive = no such curve, though single readings can be large; an effect the other way counts as inactive or inconclusive.

Legend:
[1] = Caspase-3/7 induction in HepG2 cells by small molecules, qHTS assay (AID 1346978); also: nearly all actives have a fitted effect of over 15% in size
Procedure, shortened: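 Wild-type HepG2 cells, 2,000/well, settled 5 hr at 37 C and 5% CO2, then compound-treated for 17 hr; caspase-3/7 activity read by luminescent Caspase-Glo 3/7 after 30 min at room temperature.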

[2] = Caspase-3/7 induction in CHO-K1 cells by small molecules, qHTS cell viability counter screen (AID 1346979); also: nearly all actives have a fitted effect of over 35% in size
Procedure, shortened: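 Viability readout by fluorescence (CellTiter-Fluor) on wild-type CHO-K1 cells exposed for 16hr at 37C and 5% CO2 to compounds delivered in DMSO; reagent incubated 1hr before reading.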

[3] = Caspase-3/7 induction in CHO-K1 cells by small molecules, qHTS assay (AID 1346980); also: nearly all actives have a fitted effect of over 15% in size
Procedure, shortened: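 Wild-type CHO-K1 cells exposed to compounds for 17hr at 37 C, 5% CO2. Caspase-3/7 activity then measured by Caspase-Glo 3/7 luminescence after 30min at room temperature.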

[4] = Caspase-3/7 induction in HepG2 cells by small molecules, qHTS cell viability counter screen (AID 1346981); also: nearly all actives have a fitted effect of over 30% in size; as to activity change, negative = cytotoxicity: series mostly up to about 92 µM
Procedure, shortened: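 The parent HepG2 line is plated at 2,000 cells per well and rested 5 hr before compound pinning from DMSO stocks. Following a 16-hr treatment at 37 C, a fluorogenic live-cell substrate (CellTiter-Fluor) reports viability after 1 hr.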

[5] = biological target: Nuclear receptor subfamily 1 group I member 2 (Homo sapiens) (UniProt O75469); test: Human pregnane X receptor (PXR) small molecule agonists, qHTS assay (AID 1346982); also: nearly all actives have a fitted effect of over 35% in size
Sequence of Nuclear receptor subfamily 1 group I member 2 (Homo sapiens) (O75469 whole entry, looked up): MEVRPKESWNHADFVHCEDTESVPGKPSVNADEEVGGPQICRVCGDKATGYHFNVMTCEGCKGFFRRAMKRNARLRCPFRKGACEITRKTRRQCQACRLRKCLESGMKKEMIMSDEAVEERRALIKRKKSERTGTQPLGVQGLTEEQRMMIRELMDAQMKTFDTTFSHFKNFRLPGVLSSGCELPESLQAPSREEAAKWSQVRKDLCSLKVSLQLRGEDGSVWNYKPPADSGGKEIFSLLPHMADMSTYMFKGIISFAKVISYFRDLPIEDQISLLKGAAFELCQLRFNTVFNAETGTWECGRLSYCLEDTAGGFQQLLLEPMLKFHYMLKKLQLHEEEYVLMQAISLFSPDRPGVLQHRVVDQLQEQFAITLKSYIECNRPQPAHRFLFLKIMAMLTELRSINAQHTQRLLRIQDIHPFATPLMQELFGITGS
Procedure, shortened: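 After plating in 5% charcoal-stripped FBS and a 5 hr rest, PXR-Luc HepG2 cells received compounds in DMSO. Following 24 hr at 37 C, ONE-Glo was added and light output read.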

[6] = biological target: Nuclear receptor subfamily 1 group I member 2 (Rattus norvegicus) (UniProt Q9R1A7); test: Rat pregnane X receptor (rPXR) activation by small molecules, qHTS assay (AID 1346983); conditions: rPXR luciferase reporter cells, One-Glo luminescence, 24 h; max activation: stronger effect = higher value; also: nearly all actives have a fitted effect of over 20% in size
Sequence of Nuclear receptor subfamily 1 group I member 2 (Rattus norvegicus) (Q9R1A7 whole entry, looked up): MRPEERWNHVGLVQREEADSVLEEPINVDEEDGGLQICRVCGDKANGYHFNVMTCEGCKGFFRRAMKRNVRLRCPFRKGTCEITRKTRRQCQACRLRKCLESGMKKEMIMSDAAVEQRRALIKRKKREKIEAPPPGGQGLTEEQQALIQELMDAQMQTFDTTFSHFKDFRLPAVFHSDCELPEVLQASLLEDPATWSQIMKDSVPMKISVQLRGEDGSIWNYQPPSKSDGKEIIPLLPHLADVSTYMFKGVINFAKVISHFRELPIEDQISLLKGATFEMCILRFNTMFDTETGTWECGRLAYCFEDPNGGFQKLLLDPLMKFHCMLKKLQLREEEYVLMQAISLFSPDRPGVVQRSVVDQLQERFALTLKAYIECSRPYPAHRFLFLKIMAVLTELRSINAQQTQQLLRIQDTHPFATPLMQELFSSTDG
Procedure, shortened: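 Cell-based rPXR activation assay: rPXR cells, 2,000 per well, rested 5hr at 37 C, then exposed to compounds in DMSO for 24 hr at 37 C. Luciferase activity read by One-Glo luminescence after 30 min at room temperature.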

[7] = biological target: Nuclear receptor subfamily 1 group I member 2 (Homo sapiens) (UniProt O75469); test: CYP3A4 induction through human pregnane X receptor (PXR) by small molecules, qHTS assay (AID 1346984); also: nearly all actives have a fitted effect of over 40% in size
Procedure, shortened: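 Human PXR activation is tracked via CYP3A4 promoter-luciferase in DPX-2 (HepG2) cells. Compounds treat cells for 24hr at 37C, and luminescence is read after One-Glo.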

[8] = biological target: Nuclear receptor subfamily 1 group I member 2 (Homo sapiens) (UniProt O75469); test: Human pregnane X receptor (PXR) activation by small molecules, qHTS assay (AID 1346985); also: nearly all actives have a fitted effect of over 40% in size
Procedure, shortened: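 DPX-2 cells (HepG2 co-transfected with a PXR response element and a CYP3A4-promoter luciferase construct) were seeded at 2,000 per well, rested 5 hr at 37C, then exposed to DMSO-dissolved compounds for 24 hr. Activation was read as luciferase luminescence.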

[9] = biological target: Cytochrome P450 2D6 (Homo sapiens) (UniProt P10635); test: Cytochrome P450 Family 2 Subfamily D Member 6 (CYP2D6) small molecule antagonists: luciferase reporter qHTS assay (AID 1671196); also: nearly all actives have a fitted effect of over 50% in size; as to activity change, negative = inhibition: series mostly up to about 120 µM
Sequence of Cytochrome P450 2D6 (Homo sapiens) (P10635 whole entry, looked up): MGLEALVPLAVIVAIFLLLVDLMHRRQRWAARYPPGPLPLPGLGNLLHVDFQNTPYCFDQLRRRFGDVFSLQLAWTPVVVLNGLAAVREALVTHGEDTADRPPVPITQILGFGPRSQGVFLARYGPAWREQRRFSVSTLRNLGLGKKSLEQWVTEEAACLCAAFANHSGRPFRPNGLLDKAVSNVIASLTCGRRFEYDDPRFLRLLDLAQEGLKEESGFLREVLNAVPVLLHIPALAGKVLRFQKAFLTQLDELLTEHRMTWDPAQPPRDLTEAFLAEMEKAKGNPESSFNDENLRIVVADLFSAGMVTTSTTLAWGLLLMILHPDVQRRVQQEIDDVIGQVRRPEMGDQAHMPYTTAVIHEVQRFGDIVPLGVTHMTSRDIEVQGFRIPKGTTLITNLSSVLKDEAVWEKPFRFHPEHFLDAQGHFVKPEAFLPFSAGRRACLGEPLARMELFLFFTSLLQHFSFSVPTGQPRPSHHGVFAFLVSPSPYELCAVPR
Procedure, shortened: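 Quantitative HTS of Tox21 chemicals against CYP2D6 using a luminescent proluciferin substrate. After NADPH addition, 1 h room-temperature reaction; luminescence recorded 20 min post detection reagent.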

[10] = biological target: Cytochrome P450 2C19 (Homo sapiens) (UniProt P33261); test: Cytochrome P450 Family 2 Subfamily C Member 19 (CYP2C19) small molecule antagonists: luciferase reporter qHTS assay (AID 1671197); also: nearly all actives have a fitted effect of over 65% in size; as to activity change, negative = inhibition: series mostly up to about 120 µM
Sequence of Cytochrome P450 2C19 (Homo sapiens) (P33261 whole entry, looked up): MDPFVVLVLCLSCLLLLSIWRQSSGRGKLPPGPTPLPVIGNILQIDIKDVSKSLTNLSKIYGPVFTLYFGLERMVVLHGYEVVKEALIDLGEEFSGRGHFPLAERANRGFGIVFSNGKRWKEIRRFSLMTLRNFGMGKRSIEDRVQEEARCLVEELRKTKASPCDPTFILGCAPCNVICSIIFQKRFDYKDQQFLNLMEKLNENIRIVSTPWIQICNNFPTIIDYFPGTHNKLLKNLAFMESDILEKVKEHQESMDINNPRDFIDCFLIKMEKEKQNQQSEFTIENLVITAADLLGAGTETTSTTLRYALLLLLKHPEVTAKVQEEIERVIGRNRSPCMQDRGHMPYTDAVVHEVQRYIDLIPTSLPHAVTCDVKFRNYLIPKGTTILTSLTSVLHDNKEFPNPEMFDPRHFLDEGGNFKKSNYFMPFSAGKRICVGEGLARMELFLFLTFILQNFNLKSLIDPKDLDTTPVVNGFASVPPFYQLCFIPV
Procedure, shortened: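 Relative luminescence units recorded 20 min after the detection reagent stopped a 1 h, 37C CYP2C19 reaction on proluciferin substrate, which was started by NADPH regeneration following 10 min room-temperature compound preincubation; ketoconazole positive control.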
% is scaled to controls: 0 for no effect and ±100 for the full control effect; potency is read from the fitted curve at half-maximal effect.

COc1ccc(C(=O)N2CCN(CC(=O)N3CCOCC3)CC2)cc1
inactive: Potency [1] | Potency [2] | Potency [3] | Potency [4] | Potency [5] | max activation [6] -1.44% | Potency [7] | Potency [8] | Potency [9] | Potency [10]

CNC(=O)CN(CCN(CCN(CC(=O)[O-])CC(=O)NC)CC(=O)[O-])CC(=O)[O-].O.[Gd+3]
inactive: Potency [1] | Potency [2] | Potency [3] | Potency [4] | Potency [5] | Potency [9]

C=C(C)C(=O)OCCOCC
active: Potency [9] 31.9 µM
inactive: Potency [1] | Potency [2] | Potency [3] | Potency [4] | Potency [5]

CC(C)O.CC(C)O.CCOC(=O)/C=C(\C)O.CCOC(=O)/C=C(\C)O.[Ti]
inactive: Potency [1] | Potency [2] | Potency [3] | Potency [4]

COc1cc(C(=O)OCCCN2CCCN(CCCOC(=O)c3cc(OC)c(OC)c(OC)c3)CC2)cc(OC)c1OC
active: Potency [2] 23.7 µM | Potency [4] 26.6 µM | Potency [5] 29.8 µM
inactive: Potency [1] | Potency [3]

NCc1ccccc1Sc1ccccc1CO
active: Potency [9] 7.76 µM | Potency [10] 21.9 µM
inactive: Potency [1] | Potency [2] | Potency [3] | Potency [4] | Potency [5] | max activation [6] -1.62% | Potency [7] | Potency [8]

C[N+]1(C)CCC(OC(=O)C(O)(c2ccccc2)C2CCCC2)C1 (centres undefined)
inactive: Potency [1] | Potency [2] | Potency [3] | Potency [4] | Potency [5]

CCCCC(=O)OCC(=O)[C@H]1[C@H](C)C[C@H]2[C@@H]3C[C@H](F)C4=CC(=O)C=C[C@]4(C)[C@@]3(F)[C@@H](O)C[C@@]21C
active: Potency [5] 9.44 µM
inactive: Potency [1] | Potency [2] | Potency [3] | Potency [4]

OC(C#CCN1CCCC1)(c1ccccc1)c1ccccc1
inactive: Potency [1] | Potency [2] | Potency [3] | Potency [4] | max activation [6] 1.06%
active: Potency [5] 23.7 µM | Potency [7] 15.8 µM | Potency [9] 11 µM | Potency [10] 2.45 µM

CCCn1cnc2c1c(=O)n(CCCCC(C)=O)c(=O)n2C
inactive: Potency [1] | Potency [2] | Potency [3] | Potency [4] | Potency [5]

COc1cc2c(cc1OC)C(C(C(=O)N(CCc1ccc(OC)c(OC)c1OC)CCc1ccc(OC)c(OC)c1OC)c1ccccc1)=NCC2 (centres undefined)
inactive: Potency [1] | Potency [3] | Potency [7]
active: Potency [2] 26.6 µM | Potency [4] 26.6 µM | Potency [5] 2.66 µM | Potency [6] 2.51 µM | Potency [8] 7.94 µM | Potency [9] 5.49 µM | Potency [10] 12.3 µM

CCn1cc(C(=O)O)c(=O)c2cnc(N3CCNCC3)nc21
inactive: Potency [1] | Potency [2] | Potency [3] | Potency [4] | Potency [5] | max activation [6] -1.76% | Potency [7] | Potency [8] | Potency [9] | Potency [10]

CC1(c2ccccc2)OC(C(=O)O)=CC1=O (centres undefined)
inactive: Potency [1] | Potency [2] | Potency [3] | Potency [4] | Potency [5] | max activation [6] -1.39% | Potency [7] | Potency [8] | Potency [10]

CCCCCCCCO[C@@H]1O[C@H](CO)[C@@H](O)[C@H](O)[C@H]1O
inactive: Potency [1] | Potency [2] | Potency [3] | Potency [4] | Potency [5] | Potency [9] | Potency [10]

CCN(CC)CCNc1ccc(CNC=O)c2sc3ccc(OC)cc3c(=O)c12
inactive: Potency [5]
active: Potency [1] 61.1 µM | Potency [2] 6.11 µM | Potency [3] 30.6 µM | Potency [4] 9.69 µM | Potency [9] 6.33 µM

CC[N+](C)(CC)CCOC(=O)C(O)(c1ccccc1)C1CCCCC1 (centres undefined)
inactive: Potency [1] | Potency [2] | Potency [3] | Potency [4] | Potency [5]
active: Potency [9] 0.776 µM

CCOc1ccc(N=Nc2ccc(/C=C/c3ccc(N=Nc4ccc(OCC)cc4)cc3S(=O)(=O)O)c(S(=O)(=O)O)c2)cc1
inactive: Potency [1] | Potency [3] | Potency [5] | Potency [9]
active: Potency [2] 38 µM | Potency [4] 42.6 µM

CCC(CC)Nc1ccc(C)c(C)c1
active: Potency [10] 7.1 µM
inactive: Potency [1] | Potency [2] | Potency [3] | Potency [4] | Potency [5] | Potency [9]

C[Si](C)(CCCN)O[Si](C)(C)CCCN
inactive: Potency [1] | Potency [2] | Potency [3] | Potency [4] | Potency [5]
active: Potency [9] 22.4 µM | Potency [10] 39.9 µM

C=CC1CC2C=CC1C2 (centres undefined)
inactive: Potency [1] | Potency [2] | Potency [3] | Potency [4] | Potency [5] | Potency [9]

CCCCCCCC/C=C\CCCCCCCC(=O)OCC
inactive: Potency [1] | Potency [2] | Potency [3] | Potency [4] | Potency [5] | Potency [9]

CCCCCCCCCCCc1ccccc1
inactive: Potency [1] | Potency [2] | Potency [3] | Potency [4] | Potency [5] | Potency [9]

O=S(=O)(Oc1ccc(Cl)cc1)c1ccccc1
inactive: Potency [1] | Potency [2] | Potency [3] | Potency [4]
active: Potency [5] 54.5 µM | Potency [9] 31.7 µM

C=C1[C@H]2CC[C@@H]3[C@H]2C(C)(C)CCC[C@]13C
inactive: Potency [1] | Potency [2] | Potency [3] | Potency [4] | Potency [5] | Potency [9]

CCCC(=O)Nc1ccc(O)c(C(C)=O)c1
inactive: Potency [1] | Potency [2] | Potency [3] | Potency [4] | Potency [5] | Potency [9] | Potency [10]

CCN(CC)c1ccc(C(=C2C=CC(=[N+](CC)CC)C=C2)c2cc(S(=O)(=O)O)ccc2S(=O)(=O)[O-])cc1
inactive: Potency [1] | Potency [3] | Potency [5]
active: Potency [2] 26.6 µM | Potency [4] 23.7 µM | Potency [9] 13.8 µM

O=C(O)CNCC(=O)O
inactive: caspase activation [1] 2.93% [at 8.39 µM] | activity change, negative = cytotoxicity [2] 0.398% [at 8.39 µM] | caspase-3/7 activation [3] 0.331% [at 8.39 µM] | activity change, negative = cytotoxicity [4] 1.14% [at 8.39 µM] | activation [5] -2.51% [at 8.39 µM] | activity change, negative = inhibition [9] -0.567% [at 10.5 µM]

CCN(CC)CCNC(=O)c1cc(Br)c(N)cc1OC
inactive: Potency [1] | Potency [2] | Potency [3] | Potency [4] | Potency [5] | Potency [10]
active: Potency [9] 4.9 µM
